Laboratory results reported in the supplement of paper PMC10849652.
Of roughly 8,800 targets only a part is listed; those with a hit were picked by preference. About 0.5% of all pairs of compound and target were hits.

Key:
Assay in all cases: log2 fold change, soluble protein after heating vs DMSO (PISA); higher = thermal stabilisation; K562 lysate, 10 uM; active = over 0.2 and 3.5 SD of the protein, either way, in both replicates (recomputed)
[1] = compound: Cc1cn(-c2cc(NC(=O)c3ccc(C)c(Nc4nccc(-c5cccnc5)n4)c3)cc(C(F)(F)F)c2)cn1 [nilotinib]
Procedure, shortened: (§1)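 Following dounce homogenisation of K562 pellets in PBS pH 7.4 with 1 mM MgCl2, crude extract at 1 mg/mL protein was incubated for 30 min with 10 μM compound. Aliquots were then heated for 3 min over 48°C-58°C and pooled, NP-40 was added to 0.5% at 4°C, and soluble protein was recovered as the supernatant at 21,000xg for 90 min. Channel-sum-equalised TMTpro 16plex LC-MS/MS quantified this protein. Each value, from duplicates, is a log-two fold change in thermal stability relative to solvent controls.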

[2] = compound: Cc1nc(Nc2n[nH]c3c2CN(C(=O)N[C@H](CN(C)C)c2ccccc2)C3(C)C)c2sccc2n1
Procedure, shortened: as §1

[3] = compound: Cc1nc(Nc2ncc(C(=O)Nc3c(C)cccc3Cl)s2)cc(N2CCN(CCO)CC2)n1 [dasatinib]
Procedure, shortened: as §1

[4] = compound: Cc1ncc(-c2ccnc(Nc3ccc(S(C)(=O)=O)cc3)n2)n1C(C)C
Procedure, shortened: as §1

[5] = compound: Cn1cc(-c2ccc3c(c2)CCN3C(=O)Cc2cccc(C(F)(F)F)c2)c2c(N)ncnc21
Procedure, shortened: as §1

[6] = compound: Cn1cc(CNCC2CCN(c3ncc(C(=O)NO)cn3)CC2)c2ccccc21 [quisinostat]
Procedure, shortened: as §1

[7] = compound: Cn1cncc1[C@@](N)(c1ccc(Cl)cc1)c1ccc2c(c1)c(-c1cccc(Cl)c1)cc(=O)n2C [tipifarnib]
Procedure, shortened: as §1

[8] = compound: NC(=O)Nc1cc(-c2cccc(F)c2)sc1C(=O)N[C@H]1CCCNC1
Procedure, shortened: as §1

[9] = compound: NC(=O)c1cnc(N[C@@H]2CCCC[C@@H]2N)nc1Nc1cccc(-n2nccn2)c1
Procedure, shortened: as §1

[10] = compound: NC1(c2ccc(-c3nc4ccn5c(=O)[nH]nc5c4cc3-c3ccccc3)cc2)CCC1
Procedure, shortened: as §1

[11] = compound: NCC(=O)Nc1ccc(-n2nc(C(F)(F)F)cc2-c2ccc3c(ccc4ccccc43)c2)cc1
Procedure, shortened: as §1

[12] = compound: O=C(CCCCCCC(=O)Nc1ccccc1)NO [vorinostat]
Procedure, shortened: as §1

[13] = compound: O=C(O)c1ccc2c(c1)nc(Nc1cccc(Cl)c1)c1ccncc12 [silmitasertib]
Procedure, shortened: as §1

[14] = compound: O=C1NC(=O)C(c2cnc3ccccn23)=C1c1cn2c3c(cc(F)cc13)CN(C(=O)N1CCCCC1)CC2
Procedure, shortened: as §1

[15] = compound: c1cn2cc(-c3ccc4cn[nH]c4c3)nc(Nc3ccc(N4CCOCC4)cc3)c2n1 [entospletinib]
Procedure, shortened: as §1

Measured: log2 fold change

CARD9 (UniProt Q9H257)
Sequence of UniProt Q9H257 (Q9H257 whole entry, looked up): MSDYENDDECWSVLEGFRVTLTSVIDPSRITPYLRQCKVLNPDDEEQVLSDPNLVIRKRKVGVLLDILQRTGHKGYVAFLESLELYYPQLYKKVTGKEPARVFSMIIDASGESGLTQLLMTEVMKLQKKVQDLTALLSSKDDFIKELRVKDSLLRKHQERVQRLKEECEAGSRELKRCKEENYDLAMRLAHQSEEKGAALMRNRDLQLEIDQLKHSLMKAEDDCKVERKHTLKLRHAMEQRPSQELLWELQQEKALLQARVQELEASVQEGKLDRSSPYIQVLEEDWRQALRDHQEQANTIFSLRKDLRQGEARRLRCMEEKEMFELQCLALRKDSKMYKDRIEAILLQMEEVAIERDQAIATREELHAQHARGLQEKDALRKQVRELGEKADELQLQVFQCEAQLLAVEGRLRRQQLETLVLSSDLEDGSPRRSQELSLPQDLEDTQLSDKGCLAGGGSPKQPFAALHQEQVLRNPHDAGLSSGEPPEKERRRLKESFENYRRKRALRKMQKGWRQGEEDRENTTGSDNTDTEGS
inactive: [1] 0.047 | [2] -0.037 | [3] -0.017 | [4] 0.028 | [5] 0 | [6] -0.032 | [7] -0.035 | [8] 0.005 | [9] 0.034 | [10] -0.007 | [11] 0.008 | [13] 0.011 | [14] 0.014 | [15] -0.038
active: [12] -0.217

BAHCC1 (UniProt Q9P281)
inactive: [1] -0.191 | [2] 0.019 | [3] -0.144 | [4] -0.141 | [5] -0.039 | [6] -0.328 | [7] 0.031 | [8] -0.053 | [9] 0.021 | [10] 0.07 | [11] 0.009 | [12] -0.082 | [13] -0.086 | [14] -0.158 | [15] -0.069

CBX1 (UniProt P83916)
Sequence of UniProt P83916 (P83916 whole entry, looked up): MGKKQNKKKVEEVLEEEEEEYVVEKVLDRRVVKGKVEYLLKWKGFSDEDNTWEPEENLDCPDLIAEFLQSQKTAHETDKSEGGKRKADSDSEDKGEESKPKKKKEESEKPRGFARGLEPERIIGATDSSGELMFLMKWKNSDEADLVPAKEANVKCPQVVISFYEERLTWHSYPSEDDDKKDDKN
inactive: [1] 0.006 | [2] -0.003 | [3] 0.017 | [4] 0 | [5] -0.027 | [6] -0.004 | [7] -0.008 | [8] -0.004 | [9] 0.062 | [10] 0.012 | [11] 0.029 | [12] 0.092 | [13] -0.046 | [14] -0.01 | [15] -0.018

CDK5RAP2 (UniProt Q96SN8)
inactive: [1] 0.024 | [2] -0.009 | [3] -0.002 | [4] 0.056 | [5] -0.015 | [6] -0.081 | [7] -0.011 | [8] -0.006 | [9] -0.104 | [10] -0.001 | [11] 0.042 | [12] -0.156 | [13] 0 | [14] 0.026 | [15] -0.042

C5orf51 (UniProt A6NDU8)
Sequence of UniProt A6NDU8 (A6NDU8 whole entry, looked up): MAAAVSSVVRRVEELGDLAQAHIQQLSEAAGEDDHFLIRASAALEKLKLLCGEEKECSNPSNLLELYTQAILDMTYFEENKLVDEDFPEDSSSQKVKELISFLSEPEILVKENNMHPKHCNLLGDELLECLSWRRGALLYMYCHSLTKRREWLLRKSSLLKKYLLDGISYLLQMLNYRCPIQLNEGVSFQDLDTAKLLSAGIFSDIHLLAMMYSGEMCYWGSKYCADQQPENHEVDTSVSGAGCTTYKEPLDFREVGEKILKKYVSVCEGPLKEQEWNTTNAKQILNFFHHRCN
inactive: [1] -0.061 | [2] 0.006 | [3] -0.029 | [4] 0.017 | [5] 0.02 | [6] -0.066 | [7] 0.026 | [8] 0.1 | [9] 0.002 | [10] -0.023 | [11] 0.042 | [13] 0.036 | [14] -0.003 | [15] 0.015
active: [12] -0.501

CASP3 (UniProt P42574)
Sequence of UniProt P42574 (P42574 whole entry, looked up): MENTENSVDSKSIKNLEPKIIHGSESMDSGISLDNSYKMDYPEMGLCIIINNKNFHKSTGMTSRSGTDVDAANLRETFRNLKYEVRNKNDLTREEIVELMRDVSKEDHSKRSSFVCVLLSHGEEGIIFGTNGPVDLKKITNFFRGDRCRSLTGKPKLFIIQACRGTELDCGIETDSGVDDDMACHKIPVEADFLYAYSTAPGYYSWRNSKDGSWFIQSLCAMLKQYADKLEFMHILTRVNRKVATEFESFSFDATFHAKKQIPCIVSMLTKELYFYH
inactive: [1] 0.032 | [2] -0.024 | [3] 0.053 | [4] 0.023 | [5] 0.008 | [6] -0.029 | [7] -0.033 | [8] 0 | [9] -0.01 | [10] 0.022 | [11] -0.031 | [12] 0.058 | [13] -0.02 | [14] 0.007 | [15] -0.027

BLOC1S6 (UniProt Q9UL45)
Sequence of UniProt Q9UL45 (Q9UL45 whole entry, looked up): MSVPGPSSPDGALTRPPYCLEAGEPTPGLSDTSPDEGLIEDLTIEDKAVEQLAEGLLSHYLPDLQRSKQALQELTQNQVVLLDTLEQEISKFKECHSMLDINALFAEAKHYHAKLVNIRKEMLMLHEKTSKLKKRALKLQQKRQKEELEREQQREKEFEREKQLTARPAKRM
active: [12] -0.386
inactive: [1] -0.073 | [2] 0.036 | [3] 0.093 | [4] 0.093 | [5] -0.008 | [6] 0.042 | [7] -0.063 | [8] -0.049 | [9] -0.023 | [10] 0.096 | [11] -0.022 | [13] 0.004 | [14] 0.011 | [15] 0.046

CAMK2G isoform 8 (UniProt Q13555)
Sequence of UniProt Q13555 (Q13555 whole entry, looked up): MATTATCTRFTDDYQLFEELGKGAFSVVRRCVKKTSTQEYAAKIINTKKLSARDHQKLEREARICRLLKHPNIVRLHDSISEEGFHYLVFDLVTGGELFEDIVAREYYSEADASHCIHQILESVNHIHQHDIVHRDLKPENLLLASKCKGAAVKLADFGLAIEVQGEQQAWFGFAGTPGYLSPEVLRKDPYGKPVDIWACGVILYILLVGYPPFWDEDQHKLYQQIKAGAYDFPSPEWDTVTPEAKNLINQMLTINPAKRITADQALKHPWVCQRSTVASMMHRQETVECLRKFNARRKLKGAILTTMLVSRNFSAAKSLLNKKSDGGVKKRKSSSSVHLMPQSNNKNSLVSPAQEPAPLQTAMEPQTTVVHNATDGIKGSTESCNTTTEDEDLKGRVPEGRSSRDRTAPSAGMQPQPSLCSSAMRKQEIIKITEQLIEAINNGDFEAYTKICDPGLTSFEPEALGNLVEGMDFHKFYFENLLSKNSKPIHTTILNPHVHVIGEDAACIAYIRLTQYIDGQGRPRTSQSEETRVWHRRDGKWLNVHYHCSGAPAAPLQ
active: [2] 0.518
inactive: [1] -0.007 | [3] -0.034 | [4] 0.039 | [5] -0.062 | [6] -0.125 | [7] -0.005 | [8] 0.219 | [9] 0.019 | [10] -0.125 | [11] -0.044 | [12] -0.208 | [13] 0.087 | [14] 0.084 | [15] 0.004

BCKDHB (UniProt P21953)
Sequence of UniProt P21953 (P21953 whole entry, looked up): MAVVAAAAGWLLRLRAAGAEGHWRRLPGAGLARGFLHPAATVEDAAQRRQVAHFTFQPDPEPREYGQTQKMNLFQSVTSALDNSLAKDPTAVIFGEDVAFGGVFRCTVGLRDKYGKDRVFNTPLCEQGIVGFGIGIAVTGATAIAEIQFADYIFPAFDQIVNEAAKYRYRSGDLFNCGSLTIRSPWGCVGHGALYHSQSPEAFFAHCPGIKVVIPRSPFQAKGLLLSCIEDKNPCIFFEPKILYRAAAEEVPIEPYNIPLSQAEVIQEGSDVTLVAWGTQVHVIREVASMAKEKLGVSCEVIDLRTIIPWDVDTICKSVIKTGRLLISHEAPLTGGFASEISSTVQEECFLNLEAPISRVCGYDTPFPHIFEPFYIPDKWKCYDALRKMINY
inactive: [1] 0.068 | [2] 0.007 | [3] 0.062 | [4] 0.084 | [5] 0.039 | [6] 0.031 | [7] -0.069 | [8] -0.005 | [9] 0.007 | [10] -0.039 | [11] 0.055 | [13] 0.076 | [14] 0.072 | [15] -0.123
active: [12] -0.275

CAMK2B (UniProt Q13554)
Sequence of UniProt Q13554 (Q13554 whole entry, looked up): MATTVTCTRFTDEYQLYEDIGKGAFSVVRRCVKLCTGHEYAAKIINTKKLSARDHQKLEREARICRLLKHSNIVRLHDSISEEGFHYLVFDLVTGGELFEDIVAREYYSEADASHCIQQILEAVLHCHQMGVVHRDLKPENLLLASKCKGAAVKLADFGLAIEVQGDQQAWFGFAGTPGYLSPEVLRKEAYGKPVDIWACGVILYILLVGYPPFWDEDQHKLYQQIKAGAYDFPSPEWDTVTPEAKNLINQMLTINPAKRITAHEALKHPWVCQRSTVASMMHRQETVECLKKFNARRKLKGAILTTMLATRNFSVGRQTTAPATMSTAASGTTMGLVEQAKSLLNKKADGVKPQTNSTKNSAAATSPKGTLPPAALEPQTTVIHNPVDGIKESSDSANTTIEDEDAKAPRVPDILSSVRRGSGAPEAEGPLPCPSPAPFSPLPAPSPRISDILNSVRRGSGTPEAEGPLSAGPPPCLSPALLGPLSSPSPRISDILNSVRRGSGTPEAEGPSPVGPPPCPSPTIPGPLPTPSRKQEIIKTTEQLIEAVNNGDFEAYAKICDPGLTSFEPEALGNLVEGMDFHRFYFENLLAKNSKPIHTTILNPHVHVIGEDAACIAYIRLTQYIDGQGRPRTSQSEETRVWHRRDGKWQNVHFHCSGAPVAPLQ
active: [2] 0.399
inactive: [1] -0.026 | [3] -0.055 | [4] 0.026 | [5] 0.023 | [6] -0.205 | [7] -0.035 | [8] 0.295 | [9] 0.089 | [10] -0.045 | [11] 0.014 | [12] -0.133 | [13] -0.017 | [14] 0.056 | [15] -0.02

CBX5 (UniProt P45973)
Sequence of UniProt P45973 (P45973 whole entry, looked up): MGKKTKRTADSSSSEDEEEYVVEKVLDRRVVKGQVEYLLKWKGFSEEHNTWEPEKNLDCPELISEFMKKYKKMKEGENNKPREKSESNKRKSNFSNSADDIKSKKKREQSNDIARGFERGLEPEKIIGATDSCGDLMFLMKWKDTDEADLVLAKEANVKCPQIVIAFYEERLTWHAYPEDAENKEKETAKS
inactive: [1] 0.014 | [2] 0.011 | [3] 0.028 | [4] 0.052 | [5] -0.017 | [6] -0.09 | [7] -0.024 | [8] 0.014 | [9] -0.004 | [10] 0.007 | [11] 0.033 | [12] -0.062 | [13] -0.005 | [14] -0.048 | [15] 0.014

ATAD1 (UniProt Q8NBU5)
Sequence of UniProt Q8NBU5 (Q8NBU5 whole entry, looked up): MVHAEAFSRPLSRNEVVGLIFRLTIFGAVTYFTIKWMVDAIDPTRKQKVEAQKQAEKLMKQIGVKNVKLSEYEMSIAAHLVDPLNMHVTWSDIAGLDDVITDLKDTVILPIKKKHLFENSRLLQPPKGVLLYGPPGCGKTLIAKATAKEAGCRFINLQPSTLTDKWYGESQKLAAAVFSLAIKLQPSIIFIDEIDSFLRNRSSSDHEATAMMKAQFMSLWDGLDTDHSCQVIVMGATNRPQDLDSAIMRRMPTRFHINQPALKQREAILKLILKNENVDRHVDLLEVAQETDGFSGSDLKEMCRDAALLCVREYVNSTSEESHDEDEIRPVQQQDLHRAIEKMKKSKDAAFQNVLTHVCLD
inactive: [1] 0.073 | [2] -0.015 | [3] 0.001 | [4] -0.153 | [5] 0.039 | [6] -0.072 | [7] -0.072 | [8] -0.001 | [9] 0.027 | [10] -0.031 | [11] -0.047 | [13] 0.021 | [14] 0.002 | [15] 0.008
active: [12] -0.617

CARNMT1 (UniProt Q8N4J0)
Sequence of UniProt Q8N4J0 (Q8N4J0 whole entry, looked up): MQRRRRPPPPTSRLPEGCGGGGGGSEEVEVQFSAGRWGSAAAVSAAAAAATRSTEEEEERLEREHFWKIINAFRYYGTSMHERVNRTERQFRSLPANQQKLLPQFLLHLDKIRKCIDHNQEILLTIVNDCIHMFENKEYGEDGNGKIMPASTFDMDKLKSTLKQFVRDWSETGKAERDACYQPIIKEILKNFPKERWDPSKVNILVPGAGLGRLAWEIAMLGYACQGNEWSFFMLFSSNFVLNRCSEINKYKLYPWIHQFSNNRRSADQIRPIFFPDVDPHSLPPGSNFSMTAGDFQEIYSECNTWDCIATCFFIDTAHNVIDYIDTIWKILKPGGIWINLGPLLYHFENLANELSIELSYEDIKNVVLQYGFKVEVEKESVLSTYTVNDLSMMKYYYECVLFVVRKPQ
inactive: [1] 0.019 | [2] -0.016 | [3] 0.003 | [4] -0.019 | [5] 0.006 | [6] -0.173 | [7] 0.011 | [8] 0.004 | [9] 0.019 | [10] -0.023 | [11] 0.005 | [12] 0.027 | [13] 0.008 | [14] -0.028 | [15] -0.039

CAPNS1 (UniProt P04632)
Sequence of UniProt P04632 (P04632 whole entry, looked up): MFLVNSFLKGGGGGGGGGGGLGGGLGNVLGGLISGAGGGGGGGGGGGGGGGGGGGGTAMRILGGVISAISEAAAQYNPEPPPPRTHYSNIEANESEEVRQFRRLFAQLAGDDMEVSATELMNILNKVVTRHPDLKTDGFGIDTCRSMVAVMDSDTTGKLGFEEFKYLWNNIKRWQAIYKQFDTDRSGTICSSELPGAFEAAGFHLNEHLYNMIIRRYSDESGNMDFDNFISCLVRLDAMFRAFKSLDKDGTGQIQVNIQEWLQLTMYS
inactive: [1] -0.007 | [2] 0.027 | [3] 0.035 | [4] -0.002 | [5] -0.014 | [6] 0.078 | [7] 0.017 | [8] -0.077 | [9] -0.05 | [10] 0.01 | [11] -0.08 | [12] 0.07 | [13] -0.007 | [14] -0.039 | [15] 0.033

CHAC2 (UniProt Q8WUX2)
Sequence of UniProt Q8WUX2 (Q8WUX2 whole entry, looked up): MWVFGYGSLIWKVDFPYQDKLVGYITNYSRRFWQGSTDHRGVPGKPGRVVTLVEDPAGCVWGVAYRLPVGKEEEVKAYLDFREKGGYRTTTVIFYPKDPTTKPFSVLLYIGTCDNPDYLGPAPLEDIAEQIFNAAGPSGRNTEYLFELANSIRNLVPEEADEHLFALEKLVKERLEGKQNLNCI
inactive: [1] 0.004 | [2] 0.043 | [3] -0.022 | [4] -0.024 | [5] 0.036 | [6] -0.066 | [7] 0.041 | [8] 0.019 | [9] 0.017 | [10] -0.027 | [11] -0.158 | [12] 0.066 | [13] -0.02 | [14] -0.012 | [15] -0.052

CARHSP1 (UniProt Q9Y2V2)
inactive: [1] 0.037 | [2] -0.037 | [3] 0.017 | [4] -0.004 | [5] -0.04 | [6] -0.006 | [7] 0.035 | [8] -0.034 | [9] -0.026 | [10] -0.001 | [11] 0.045 | [12] 0.052 | [13] -0.006 | [14] 0.056 | [15] -0.049

CCND3 (UniProt P30281)
Sequence of UniProt P30281 (P30281 whole entry, looked up): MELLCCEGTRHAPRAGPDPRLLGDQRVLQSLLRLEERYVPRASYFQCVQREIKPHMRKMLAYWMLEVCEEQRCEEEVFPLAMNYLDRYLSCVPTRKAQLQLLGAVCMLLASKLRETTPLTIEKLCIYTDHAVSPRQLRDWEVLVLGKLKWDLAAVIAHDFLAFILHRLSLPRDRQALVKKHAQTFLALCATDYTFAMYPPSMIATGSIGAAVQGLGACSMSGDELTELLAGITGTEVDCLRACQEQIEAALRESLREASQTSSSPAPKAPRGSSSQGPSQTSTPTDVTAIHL
inactive: [1] -0.061 | [2] -0.015 | [3] -0.08 | [4] 0.042 | [5] 0.137 | [6] -0.05 | [7] -0.062 | [8] -0.003 | [10] -0.057 | [12] -0.051 | [13] 0.017 | [14] 0.086 | [15] 0.062

CCDC186 (UniProt Q7Z3E2)
inactive: [1] -0.046 | [2] -0.056 | [3] -0.014 | [4] 0.03 | [5] 0.043 | [6] -0.03 | [7] -0.01 | [8] 0.033 | [9] -0.017 | [10] 0.001 | [11] 0.052 | [12] 0.005 | [13] 0.057 | [14] 0.012 | [15] -0.01
